This is a sample that favours compounds with a hit; in the whole collection about 7.9% have one here.
HT1080 IDH1KD tx = kills HT-1080 cells with IDH1 knockdown; HT-1080 IDH1 knockdown viability, ATP luminescence, 48 h; Potency, µM (top dose mostly 46.1 µM), hits mostly cytotoxic; 360,000 compounds, 2% hits; AID 686971
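Knockdown cells (IDH1KD HT-1080) received compounds 2 h after plating at 750 cells/well and were kept 48 h at 37 °C in 5% FBS RPMI. A CellTiter-Glo luminescence read gave % activity for curve fitting.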
SW480 rerep = induces DNA re-replication in SW480 colon adenocarcinoma cells; Potency, µM (series often up to 46.1 µM), usual class: activators; SW480 DNA re-replication, Hoechst DNA content imaging, 48 h; AID 624297; 340,000 compounds, 1.8% hits; note: nearly all actives have a fitted effect of over 55% in size
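Cells (250 per well) received 23 nL compound or DMSO by pin tool and were kept 48 hr at 37 C, 5% CO2. Nuclei were then stained with Hoechst for 40 min and scanned for DNA content.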
HT1080NT lethal = kills 2HG-producing HT-1080-NT fibrosarcoma cells; AID 686970; Potency, µM (highest dose often 46.1 µM), actives largely listed as cytotoxic; 360,000 compounds, 1.6% hits; HT-1080-NT fibrosarcoma viability, CellTiter-Glo ATP luminescence, 48 h;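 note: NT is the 2HG producing partner of a matched IDH1 knockdown line; nearly all actives have a fitted effect of over 55% in size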
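A 48-hour cytotoxicity screen used HT-1080-NT cells plated 2 hours before compound delivery. ATP-based CellTiter-Glo luminescence measured viability, normalized to DMSO and no-cell controls.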
MCF10A rerep = DNA re-replication induction in MCF 10a cells; MCF 10A DNA re-replication, Hoechst nuclear intensity, 48 h; Potency, µM (titrated, usually from 46.1 µM), usual class: activators; 350,000 compounds, 2.9% hits; note: nearly all actives have a fitted effect of over 50% in size
KB-3-1 tox = kills parental KB-3-1 adenocarcinoma cells; KB-3-1 viability, CellTiter-Glo ATP luminescence, 72 h; Potency, µM (series often up to 46.1 µM), most hits filed as cytotoxic; 400,000 compounds, 1.4% hits; note: nearly all actives have a fitted effect of over 60% in size
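Screening of KB-3-1 cells (DMEM, 10% FBS, phenol-red free) ran from lowest to highest compound concentration; after 72 h at 37 °C viability was read luminescently and curves fitted.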
KB-V1 cytotox = kills drug-selected multidrug resistant KB-V1 cells | AID 1347076 | KB-V1 MDR cells viability, CellTiter-Glo, 72 h | 400,000 compounds, 3.4% hits | Potency, µM (doses to about 46.1 µM), most hits filed as cytotoxic; note: nearly all actives have a fitted effect of over 60% in size
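Cytotoxicity toward P-gp-expressing KB-V1 cells was determined as loss of CellTiter-Glo luminescence after 72 h at 37 degrees C. Compounds were tested in quantitative HTS format across a concentration range, with curves fitted to normalized data.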
Each line names hits and unclear results; the compound was inactive in the other large screens; ! = a repeat was not active. Calls come from the whole dose curve; as a rule, active = well fitted curve in the direction sought with a large enough effect; inconclusive = small, poorly fitted or top-dose-only effect, or another doubt; inactive = no such curve, though single readings can be large; an effect the other way counts as inactive or inconclusive.

CCOc1ccc(-n2c(SC(C)C)nc3c(c2=O)SCC3)cc1	KB-V1 cytotox 2.9µM
Cc1nn(C)cc1/C=N/NC(=S)Nc1ccccc1	SW480 rerep 1.6µM, KB-V1 cytotox inconclusive
CCOc1ccc(S(=O)(=O)N2CCN(c3ccccc3)CC2)cc1C(N)=O	none (no result: HT1080 IDH1KD tx, SW480 rerep, HT1080NT lethal, MCF10A rerep)
CCC(CC)C(=O)N(C)c1c(C)nc2c(OCC=C(C)C)cccn12	HT1080 IDH1KD tx 14.6µM, HT1080NT lethal inconclusive (no result: SW480 rerep, MCF10A rerep)
C[C@H]1c2cccc(O)c2C(=O)C2C(=O)C3(O)C(=O)C(C(N)=O)C(=O)[C@@H](N(C)C)[C@@H]3[C@@H](O)[C@@H]21 (some centres undefined)	HT1080 IDH1KD tx inconclusive, SW480 rerep 6.3µM, HT1080NT lethal inconclusive
COc1ccc(-c2cc(C(F)(F)F)n3nc(C(=O)Nc4ccccc4SC)cc3n2)cc1OC	none (no result: HT1080 IDH1KD tx, SW480 rerep, HT1080NT lethal, MCF10A rerep)
Cc1cccc(NC(=O)CSc2nc(-c3ccccc3)cc(=O)[nH]2)c1C	KB-V1 cytotox inconclusive (no result: HT1080 IDH1KD tx, SW480 rerep, HT1080NT lethal, MCF10A rerep)
CCOC(=O)c1c(-c2ccc(-c3ccccc3)cc2)csc1NC(=O)C1C2CCC(O2)C1C(=O)O (centres undefined)	HT1080 IDH1KD tx inconclusive, HT1080NT lethal inconclusive, MCF10A rerep 9.2µM
Cc1cn2c(=O)cc(COC(=O)c3ccccc3F)nc2s1	none (no result: HT1080 IDH1KD tx, SW480 rerep, HT1080NT lethal, MCF10A rerep)
CCCCC(O)(c1ccc(OC)cc1)C(CN1CCOCC1)c1ccccc1 (centres undefined)	HT1080 IDH1KD tx inconclusive, HT1080NT lethal inconclusive, KB-V1 cytotox inconclusive
CN1C(=O)C(Cl)(Cl)C(=O)c2ccccc21	HT1080 IDH1KD tx inconclusive, SW480 rerep inconclusive, HT1080NT lethal 18µM, MCF10A rerep inconclusive
Cc1ccc2c(Sc3ccccc3)c(C(=O)NCc3ccccc3F)[nH]c2c1	none (no result: HT1080 IDH1KD tx, SW480 rerep, HT1080NT lethal, MCF10A rerep)
C=CCSc1nc2c(N)ncnc2n1C1OC(CO)C(O)C1O (centres undefined)	none (no result: SW480 rerep, MCF10A rerep)
CCOP(=O)(OCC)c1nc(-c2cccc3ccccc23)oc1NCc1ccc(OC)cc1	HT1080 IDH1KD tx inconclusive, SW480 rerep 18µM, HT1080NT lethal inconclusive, MCF10A rerep inconclusive
CCOC(=O)C1=C(c2ccccc2)NC(=O)NC1c1ccc(O)c(OCC)c1 (centres undefined)	KB-3-1 tox inconclusive
CCCn1c2ccccc2c2cnn(CC(=O)N3CCOCC3)c(=O)c21	none
NC(=O)c1nsc(C(=O)N(c2ccccc2)C(C(=O)NC2CCCC2)c2ccc3ncccc3c2)c1N (centres undefined)	MCF10A rerep 21µM
COCC1CCCCN1C(=O)c1cc(COc2ccc3ncccc3c2)on1 (centres undefined)	KB-3-1 tox inconclusive, KB-V1 cytotox inconclusive
COc1ccc(/C=N/NC(=O)c2cc(-c3ccccc3OC(C)C)nc3ccccc23)cc1CN1CCOCC1	MCF10A rerep 8.2µM, KB-V1 cytotox inconclusive
Cc1ccc2nc(Cl)c(/C=N/NC(=O)CN3CCOCC3)cc2c1	none
Cc1c(Cl)cccc1NC(=O)CSc1nc(=O)n(Cc2ccccn2)c2c1CCC2	none (no result: HT1080 IDH1KD tx, SW480 rerep, HT1080NT lethal, MCF10A rerep)
COc1cccc(CNC(=O)c2cc(-c3ccc(Cl)cc3)n[nH]2)c1	none (no result: HT1080 IDH1KD tx, SW480 rerep, HT1080NT lethal, MCF10A rerep)
COc1ccc(CCNC(=O)CSc2ccc3ccccc3c2)cc1OC	KB-V1 cytotox 23µM
Oc1ccc(C2=NN(c3ccccc3)C(c3ccc(F)cc3)C2)cc1 (centres undefined)	HT1080 IDH1KD tx 26µM, SW480 rerep 23µM, HT1080NT lethal 18µM, MCF10A rerep 5.8µM
Nc1ccc2c(c1)COc1ccccc1O2	KB-V1 cytotox 18µM
CSc1cccc(NC(=O)N2CCN(C)CC2)c1	KB-V1 cytotox inconclusive
CC(C)OC(=O)c1sc2nc(-c3ccccc3)ccc2c1N	SW480 rerep 5.8µM, MCF10A rerep inconclusive
COc1ccccc1CNn1c(-c2cccc(C)c2)nc2ccccc2c1=O	KB-V1 cytotox 23µM
COc1cc2ccc(=O)oc2c(O[C@@H]2O[C@H](CO)[C@@H](O)[C@H](O)[C@H]2O)c1O	SW480 rerep 8.2µM!, MCF10A rerep 16µM
CCOC(=S)SCC(=O)Nc1ncc(C)s1	HT1080 IDH1KD tx 18µM, SW480 rerep inconclusive, HT1080NT lethal inconclusive, MCF10A rerep inconclusive
COc1ccc(/C=N/NC(=O)c2ccc(CN3c4cccc5cccc(c45)S3(=O)=O)cc2)cc1	none
c1ccc2ncccc2c1	KB-3-1 tox inconclusive
CCc1ccc(C(=O)Cn2ncc(Cl)c(Cl)c2=O)cc1	HT1080 IDH1KD tx inconclusive, SW480 rerep 7.3µM, HT1080NT lethal 15µM, MCF10A rerep 5.8µM, KB-3-1 tox 7.3µM, KB-V1 cytotox inconclusive
COc1cc(CNc2nc3ccccc3n2Cc2ccccc2)ccc1O	none (no result: SW480 rerep, MCF10A rerep)
Nc1nc(Nc2ccccc2)nc2ccccc12	HT1080 IDH1KD tx 21µM, HT1080NT lethal inconclusive, KB-3-1 tox inconclusive, KB-V1 cytotox inconclusive
CN(Cc1cccs1)c1ncnc2ccc(-c3ccc4cnn(C)c4c3)cc12	KB-3-1 tox inconclusive (no result: HT1080 IDH1KD tx, SW480 rerep, HT1080NT lethal, MCF10A rerep)
